Data from PubChem BioAssay AID1159580 (chemical genetic matrix, 2015).
Screen size: about 5,500 compounds; about 2,000 (36%) were called active. Inconclusive results (about 18%) are left out. Rule as the data show it: active = normalized growth mostly below about 0.91 (no sharp cut-off); inconclusive = no clear call, values can overlap the other calls; inactive = mostly above about 0.92. The list shows a part of the results.

Experiment: chemical genetic growth profiling, strain panel (AID 1159580);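 also: tested at 20 µM; growth read once vehicle control cultures reached saturation at 30 °C; 1 = growth at the plate median or of vehicle wells; lower values mean less growth of the strain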
Conditions: S. cerevisiae deletion strains, growth OD
[1] = locus YAL040C, strain CLN3, stronger effect = lower value
[2] = locus YCL061C, strain MRC1 (second series), stronger effect = lower value
[3] = locus YDR363W, strain ESC2, stronger effect = lower value
[4] = locus YER002W, strain NOP16, stronger effect = lower value
[5] = locus YNL175C, strain NOP13, stronger effect = lower value
[6] = locus YNL197C, strain WHI3, stronger effect = lower value
[7] = locus YNL224C, strain SQS1, stronger effect = lower value
[8] = locus YOR083W, strain WHI5 (second series), stronger effect = lower value

Measured: normalized growth

NS(=O)(=O)c1cccc2c1c([N+](=O)[O-])cc1nc(O)c(O)nc12
inactive: locus YAL013W, strain DEP1, stronger effect = lower value 1 | [1] 1.08 | [2] 0.998 | [3] 1.01 | [4] 0.999 | locus YGR078C, strain PAC10, stronger effect = lower value 0.995 | locus YMR307W, strain GAS1, stronger effect = lower value 0.997 | [5] 0.989 | [6] 1.01 | [7] 1 | locus YNL322C, strain KRE1, stronger effect = lower value 0.998 | [8] 1.01 | locus YPL055C, strain LGE1, stronger effect = lower value 1

O=[N+]([O-])c1cccc2cn[nH]c12
inactive: locus YAL021C, strain ccr4, stronger effect = lower value 1.01 | locus YAL026C, strain drs2, stronger effect = lower value 1 | locus YAL030W, strain snc1, stronger effect = lower value 1 | [1] 0.985 | locus YBL061C, strain skt5, stronger effect = lower value 0.996 | locus YBR009C, strain hhf1, stronger effect = lower value 1 | locus YBR023C, strain chs3, stronger effect = lower value 0.991 | locus YBR171W, strain sec66, stronger effect = lower value 0.981 | locus YBR231C, strain swc5, stronger effect = lower value 0.982 | locus YBR279W, strain paf1, stronger effect = lower value 1 | locus YCL011C, strain gbp2, stronger effect = lower value 0.983 | locus YCL016C, strain dcc1, stronger effect = lower value 0.989 | [2] 1 | locus YCL061C, strain MRC1, stronger effect = lower value 0.997 | locus YCL069W, strain vba3, stronger effect = lower value 0.986 | locus YCR088W, strain abp1, stronger effect = lower value 0.98 | locus YDL005C, strain med2, stronger effect = lower value 0.997 | locus YDL040C, strain nat1, stronger effect = lower value 1 | locus YDR001C, strain nth1, stronger effect = lower value 0.99 | locus YDR069C, strain doa4, stronger effect = lower value 0.982 | locus YDR137W, strain rgp1, stronger effect = lower value 0.996 | locus YDR159W, strain sac3, stronger effect = lower value 0.991 | locus YDR195W, strain ref2 1.02 | locus YDR297W, strain sur2, stronger effect = lower value 0.988 | locus YDR334W, strain swr1, stronger effect = lower value 0.997 | locus YDR335W, strain msn5, stronger effect = lower value 0.986 | [3] 1.01 | locus YDR392W, strain spt3, stronger effect = lower value 1.02 | locus YEL003W, strain gim4, stronger effect = lower value 1 | locus YEL037C, strain rad23, stronger effect = lower value 1 | locus YEL061C, strain CIN8 (second series), stronger effect = lower value 0.979 | [4] 0.987 | locus YER015W, strain faa2, stronger effect = lower value 0.994 | locus YER016W, strain bim1, stronger effect = lower value 1 | locus YER111C, strain swi4, stronger effect = lower value 0.989 | locus YER155C, strain BEM2 (second series), stronger effect = lower value 1.01 | locus YFR010W, strain ubp6, stronger effect = lower value 0.988 | locus YGL167C, strain pmr1, stronger effect = lower value 0.998 | locus YGL173C, strain kem1, stronger effect = lower value 1.01 | locus YGL227W, strain vid30, stronger effect = lower value 1.01 | locus YGL240W, strain doc1, stronger effect = lower value 1.01 | locus YGL253W, strain hxk2, stronger effect = lower value 0.99 | locus YGR229C, strain SMI1, stronger effect = lower value 0.999 | locus YHR013C, strain ard1, stronger effect = lower value 1.05 | locus YHR027C, strain rpn1, stronger effect = lower value 0.994 | locus YHR030C, strain SLT2, stronger effect = lower value 1.03 | locus YHR079C, strain IRE1, stronger effect = lower value 1.03 | locus YHR142W, strain chs7, stronger effect = lower value 0.995 | locus YJL092W, strain hpr5, stronger effect = lower value 0.989 | locus YJL095W, strain BCK1 (second series), stronger effect = lower value 1 | locus YJL095W, strain BCK1, stronger effect = lower value 1.03 | locus YJL115W, strain asf1, stronger effect = lower value 0.984 | locus YJL129C, strain trk1, stronger effect = lower value 1 | locus YJL154C, strain vps35, stronger effect = lower value 0.981 | locus YJL164C, strain tpk1, stronger effect = lower value 0.988 | locus YJL166W, strain qcr8, stronger effect = lower value 0.992 | locus YJL187C, strain SWE1, stronger effect = lower value 0.999 | locus YJR066W, strain TOR1, stronger effect = lower value 0.947 | locus YJR075W, strain HOC1, stronger effect = lower value 1.01 | locus YKL160W, strain elf1, stronger effect = lower value 0.958 | locus YKR026C, strain gcn3, stronger effect = lower value 1 | locus YKR091W, strain srl3, stronger effect = lower value 0.988 | locus YLL001W, strain dnm1, stronger effect = lower value 0.999 | locus YLL026W, stronger effect = lower value 0.98 | locus YLL041C, strain sdh2, stronger effect = lower value 0.985 | locus YLR027C, strain aat2, stronger effect = lower value 1 | locus YLR113W, strain HOG1, stronger effect = lower value 1 | locus YLR221C, strain rsa3, stronger effect = lower value 0.995 | locus YLR258W, strain gsy2, stronger effect = lower value 0.983 | locus YLR262C, strain YPT6 (second series), stronger effect = lower value 1.01 | locus YLR320W, strain mms22, stronger effect = lower value 1 | locus YLR342W, strain FKS1, stronger effect = lower value 1.01 | locus YLR357W, strain rsc2, stronger effect = lower value 0.993 | locus YLR370C, strain arc18, stronger effect = lower value 0.994 | locus YLR384C, strain iki3, stronger effect = lower value 0.996 | locus YML120C, strain ndi1, stronger effect = lower value 0.991 | locus YMR058W, strain fet3, stronger effect = lower value 0.982 | locus YMR125W, strain sto1, stronger effect = lower value 0.967 | locus YMR129W, stronger effect = lower value 0.993 | locus YMR205C, strain PFK2, stronger effect = lower value 0.991 | locus YMR231W, strain pep5, stronger effect = lower value 1 | locus YNL071W, strain lat1, stronger effect = lower value 1.01 | locus YNL128W, strain TEP1, stronger effect = lower value 0.998 | [5] 0.999 | locus YNL183C, strain NPR1, stronger effect = lower value 0.951 | [6] 0.992 | locus YNL209W, strain ssb2, stronger effect = lower value 0.972 | [7] 1 | locus YNL248C, strain rpa49, stronger effect = lower value 0.965 | locus YNL322C, strain KRE1 (second series), stronger effect = lower value 0.993 | locus YNR049C, strain mso1, stronger effect = lower value 1 | locus YOR001W, strain rrp6, stronger effect = lower value 1 | locus YOR070C, strain gyp1, stronger effect = lower value 0.992 | locus YOR080W, strain dia2, stronger effect = lower value 1.01 | [8] 1 | locus YOR083W, strain WHI5, stronger effect = lower value 0.965 | locus YOR106W, strain vam3, stronger effect = lower value 0.981 | locus YOR231W, strain MKK1, stronger effect = lower value 1.01 | locus YOR265W, strain rbl2, stronger effect = lower value 0.996 | locus YOR270C, strain vph1, stronger effect = lower value 0.992 | locus YOR290C, strain snf2, stronger effect = lower value 0.986 | locus YPL051W, strain arl3, stronger effect = lower value 0.972 | locus YPL078C, strain atp4, stronger effect = lower value 0.995 | locus YPL106C, strain sse1, stronger effect = lower value 0.957 | locus YPL240C, strain hsp82, stronger effect = lower value 0.992 | locus YPL256C, strain CLN2, stronger effect = lower value 0.997
